# Measurements as given in the supplement of paper PMC6411743.
# ± gives the standard deviation of the averaged measurements. Targets with the largest changes are over-represented here; the source holds about 5,400 in all.
# Compound: Nc1nc2c(ncn2[C@@H]2O[C@H](COP(=O)(O)OP(=O)(O)OP(=O)(O)O)[C@@H](O)[C@H]2O)c(=O)[nH]1 [guanosine triphosphate]
# Test: NP40-soluble protein abundance relative to vehicle (solubility fold change) (ratio); higher = more soluble protein in presence of GTP
# Experimental: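 Solubility proteome profiling in Jurkat crude lysate. Lysate was treated with Mg-GTP (0.1-10 mM) for 10 min at room temperature and 3 min at 37 °C, then solubilised with 0.8% NP40 and benzonase, followed by ultracentrifugation. Proteins were quantified by TMT10 LC-MS/MS; the value is the NP40-soluble abundance relative to the NP40-processed vehicle, from 3 independent experiments.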
# Sequence of UniProt Q96GM5 (Q96GM5 whole entry): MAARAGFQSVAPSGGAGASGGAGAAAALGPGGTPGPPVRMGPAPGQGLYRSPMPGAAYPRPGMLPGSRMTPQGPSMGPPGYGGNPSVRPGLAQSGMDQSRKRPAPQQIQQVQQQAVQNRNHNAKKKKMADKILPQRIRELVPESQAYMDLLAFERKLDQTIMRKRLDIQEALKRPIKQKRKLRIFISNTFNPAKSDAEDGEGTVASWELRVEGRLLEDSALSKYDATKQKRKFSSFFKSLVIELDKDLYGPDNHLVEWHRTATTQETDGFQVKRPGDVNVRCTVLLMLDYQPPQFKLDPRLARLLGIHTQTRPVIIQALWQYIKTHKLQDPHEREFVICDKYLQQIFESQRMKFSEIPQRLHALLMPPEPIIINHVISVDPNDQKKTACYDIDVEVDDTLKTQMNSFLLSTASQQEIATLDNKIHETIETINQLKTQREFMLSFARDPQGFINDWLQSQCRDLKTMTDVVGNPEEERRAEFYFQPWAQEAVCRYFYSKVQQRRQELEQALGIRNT
# Sequence of UniProt Q9NRX1 (Q9NRX1 whole entry): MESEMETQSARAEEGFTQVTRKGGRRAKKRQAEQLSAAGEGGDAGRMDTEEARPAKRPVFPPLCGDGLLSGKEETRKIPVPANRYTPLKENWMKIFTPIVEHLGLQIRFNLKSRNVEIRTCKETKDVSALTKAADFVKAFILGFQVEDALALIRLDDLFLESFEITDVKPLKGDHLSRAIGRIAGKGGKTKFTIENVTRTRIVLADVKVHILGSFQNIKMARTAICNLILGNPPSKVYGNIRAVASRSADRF
# Sequence of UniProt Q92900 (Q92900 whole entry): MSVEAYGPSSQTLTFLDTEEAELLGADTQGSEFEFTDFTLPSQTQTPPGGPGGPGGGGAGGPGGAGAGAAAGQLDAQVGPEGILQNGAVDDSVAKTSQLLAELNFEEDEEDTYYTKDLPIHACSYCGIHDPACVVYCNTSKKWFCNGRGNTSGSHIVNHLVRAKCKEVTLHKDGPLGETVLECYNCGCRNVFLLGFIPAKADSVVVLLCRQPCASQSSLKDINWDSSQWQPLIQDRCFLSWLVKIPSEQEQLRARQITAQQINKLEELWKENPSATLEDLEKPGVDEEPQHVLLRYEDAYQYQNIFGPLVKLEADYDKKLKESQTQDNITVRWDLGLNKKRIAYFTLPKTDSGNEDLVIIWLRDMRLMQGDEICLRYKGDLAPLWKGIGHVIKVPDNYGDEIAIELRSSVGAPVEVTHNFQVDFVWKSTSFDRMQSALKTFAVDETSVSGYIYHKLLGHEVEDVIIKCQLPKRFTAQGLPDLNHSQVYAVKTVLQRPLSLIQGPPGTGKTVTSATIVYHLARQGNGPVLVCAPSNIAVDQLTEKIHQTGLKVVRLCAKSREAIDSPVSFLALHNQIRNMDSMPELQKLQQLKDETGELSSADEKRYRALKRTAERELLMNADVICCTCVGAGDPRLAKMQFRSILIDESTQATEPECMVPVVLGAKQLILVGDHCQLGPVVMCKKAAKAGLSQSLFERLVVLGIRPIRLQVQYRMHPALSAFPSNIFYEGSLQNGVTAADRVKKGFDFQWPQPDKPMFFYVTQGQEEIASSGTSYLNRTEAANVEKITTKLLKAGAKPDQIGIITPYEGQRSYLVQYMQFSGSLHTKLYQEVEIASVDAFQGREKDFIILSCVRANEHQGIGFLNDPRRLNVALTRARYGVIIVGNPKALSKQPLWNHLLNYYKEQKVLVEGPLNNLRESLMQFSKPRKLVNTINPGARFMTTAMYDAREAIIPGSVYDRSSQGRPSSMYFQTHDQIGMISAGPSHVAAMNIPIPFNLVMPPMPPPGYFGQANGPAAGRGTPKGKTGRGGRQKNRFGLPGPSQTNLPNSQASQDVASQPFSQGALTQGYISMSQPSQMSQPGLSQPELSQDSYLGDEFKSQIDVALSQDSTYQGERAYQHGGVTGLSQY
# Sequence of UniProt Q99828 (Q99828 whole entry): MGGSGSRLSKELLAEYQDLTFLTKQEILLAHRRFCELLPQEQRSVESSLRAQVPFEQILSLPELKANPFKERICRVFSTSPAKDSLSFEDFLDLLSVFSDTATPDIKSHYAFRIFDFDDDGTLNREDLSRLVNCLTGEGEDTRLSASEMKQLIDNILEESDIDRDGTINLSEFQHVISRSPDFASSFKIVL
target,measurement,setting,value
PNO1 (UniProt Q9NRX1),NP40-soluble protein abundance,concentration: 0.1mM,1.04 ± 0.082
same,NP40-soluble protein abundance,concentration: 0.5mM,1.09 ± 0.17
same,NP40-soluble protein abundance,concentration: 1mM,1.14 ± 0.19
same,NP40-soluble protein abundance,concentration: 2mM,1.15 ± 0.28
same,NP40-soluble protein abundance,concentration: 4mM,1.09 ± 0.27
same,NP40-soluble protein abundance,concentration: 6mM,1.09 ± 0.3
same,NP40-soluble protein abundance,concentration: 8mM,1.15 ± 0.28
same,NP40-soluble protein abundance,concentration: 10mM,1.15 ± 0.32
UniProt Q92900|Q92900-2,NP40-soluble protein abundance,concentration: 0.1mM,1.01 ± 0.025
same,NP40-soluble protein abundance,concentration: 0.5mM,1.01 ± 0.04
same,NP40-soluble protein abundance,concentration: 1mM,0.936 ± 0.034
same,NP40-soluble protein abundance,concentration: 2mM,0.971 ± 0.065
same,NP40-soluble protein abundance,concentration: 4mM,0.957 ± 0.049
same,NP40-soluble protein abundance,concentration: 6mM,0.937 ± 0.057
same,NP40-soluble protein abundance,concentration: 8mM,0.898 ± 0.035
same,NP40-soluble protein abundance,concentration: 10mM,0.884 ± 0.011
UniProt Q9NVI7-2,NP40-soluble protein abundance,concentration: 0.1mM,1.07 ± 0.062
same,NP40-soluble protein abundance,concentration: 0.5mM,1.16 ± 0.085
same,NP40-soluble protein abundance,concentration: 1mM,1.34 ± 0.083
same,NP40-soluble protein abundance,concentration: 2mM,1.56 ± 0.18
same,NP40-soluble protein abundance,concentration: 4mM,1.79 ± 0.32
same,NP40-soluble protein abundance,concentration: 6mM,1.9 ± 0.29
same,NP40-soluble protein abundance,concentration: 8mM,2.04 ± 0.29
same,NP40-soluble protein abundance,concentration: 10mM,2.11 ± 0.29
SMARCD1 (UniProt Q96GM5),NP40-soluble protein abundance,concentration: 0.1mM,1.06 ± 0.036
same,NP40-soluble protein abundance,concentration: 0.5mM,1.11 ± 0.065
same,NP40-soluble protein abundance,concentration: 1mM,1.09 ± 0.089
same,NP40-soluble protein abundance,concentration: 2mM,1.18 ± 0.16
same,NP40-soluble protein abundance,concentration: 4mM,1.18 ± 0.17
same,NP40-soluble protein abundance,concentration: 6mM,1.18 ± 0.19
same,NP40-soluble protein abundance,concentration: 8mM,1.15 ± 0.18
same,NP40-soluble protein abundance,concentration: 10mM,1.16 ± 0.17
UniProt Q99828|Q99828-2,NP40-soluble protein abundance,concentration: 0.1mM,0.956 ± 0.08
same,NP40-soluble protein abundance,concentration: 0.5mM,0.981 ± 0.11
same,NP40-soluble protein abundance,concentration: 1mM,1.02 ± 0.081
same,NP40-soluble protein abundance,concentration: 2mM,1.02 ± 0.084
same,NP40-soluble protein abundance,concentration: 4mM,1.02 ± 0.092
same,NP40-soluble protein abundance,concentration: 6mM,1 ± 0.12
same,NP40-soluble protein abundance,concentration: 8mM,0.996 ± 0.11
same,NP40-soluble protein abundance,concentration: 10mM,0.911 ± 0.12
